According to the supplement of paper PMC6555819:

What was measured:
Assay in all cases: PBM binding z-score (relative to random genomic background probes); higher = stronger binding; sequences stand for … in GC…GCGATTGACAGCGTAGAATGAAGG
[1] = test system: PPARg:RXRa DBDmut IVT, anti-RXR (DBD mutation: RXRa K156A/R161A, NR concentration 270 nM, RXRa partner concentration 90 nM)
Procedure, shortened: (§1)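 Random background probes are the reference for binding z-scores. These scores derive from regression-normalized fluorescence on custom Agilent 4×180K protein-binding microarrays incubated 1 h with ligand-free nuclear receptor dimers. Binding was detected with antibodies against each partner (one per run).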

[2] = test system: PPARg:RXRa IVT, anti-PPARg (NR concentration 270 nM, RXRa partner concentration 90 nM)
Procedure, shortened: as §1

[3] = test system: PPARg DBDmut:RXRa IVT, anti-PPARg (DBD mutation: PPARg1 K132A/R137A, NR concentration 270 nM, RXRa partner concentration 90 nM)
Procedure, shortened: as §1

[4] = test system: PPARg DBDmut IVT, anti-PPARg (DBD mutation: PPARg1 K132A/R137A, NR concentration 270 nM)
Procedure, shortened: as §1

[5] = test system: PPARg homodimer (NR concentration 180 nM)
Procedure, shortened: as §1

[6] = test system: PXR:RXRa (NR concentration 270 nM, RXRa partner concentration 90 nM)
Procedure, shortened: as §1

[7] = test system: PXR homodimer (NR concentration 270 nM)
Procedure, shortened: as §1

[8] = test system: RARa:RXR (NR concentration 270 nM, RXRa partner concentration 90 nM)
Procedure, shortened: as §1

[9] = test system: RARa homodimer (NR concentration 270 nM)
Procedure, shortened: as §1

[10] = test system: RARb:RXRa (NR concentration 270 nM, RXRa partner concentration 90 nM)
Procedure, shortened: as §1

Row | Sequence | PBM binding z-score [1] | PBM binding z-score [2] | PBM binding z-score [3] | PBM binding z-score [4] | PBM binding z-score [5] | PBM binding z-score [6] | PBM binding z-score [7] | PBM binding z-score [8] | PBM binding z-score [9] | PBM binding z-score [10]
1 | TCATATAGGTAATTGCTAGGTGAAAGTCCGATCT | 4.13 | 2.91 | 0.632 | 1.27 | 0.408 | 0.515 | 0.224 | 0.757 | 0.784 | 0.345
2 | TAGCCTAGGCCAGATCGGGCCAGTATACGCTATA | -0.93 | -0.678 | -0.211 | -0.658 | -1.06 | -0.946 | -0.923 | -0.593 | -1.1 | -0.396
3 | AGAATGAGGTTACCCAAGATCAGGGAAACGCTTG | 3.03 | 2.92 | 1.56 | 1.21 | 0.367 | 1.58 | -0.185 | 2.03 | -0.0633 | 1.82
4 | CCGACTGGGGCAAGATTACCATAACGCACAGCCA | 2.97 | 2.41 | -0.0501 | -0.549 | -0.195 | -0.741 | -0.382 | -0.513 | -0.747 | 0.315
5 | GCTCCTAGGTCAGGTTGGTCAGCTAACGGGTACG | 3.08 | 2.33 | 0.131 | -0.79 | 0.823 | 0.632 | 0.2 | 1.26 | -0.173 | 3.58
6 | CGTCCAAGGTCAGCAGGCCAGTGAAAGCGACGTG | 2.35 | 2.56 | -0.196 | -0.403 | 1.55 | 2.26 | -0.0334 | 3.14 | 0.266 | 5.01
7 | CCGACTGGGGCAAAGGTAACCATACTCAGTACGA | 4.95 | 5.05 | -0.085 | -0.917 | 0.706 | 0.067 | -0.401 | 1.14 | -0.0329 | 0.906
8 | CAAACTAGGTCCCAGAGGTCAAAGTCCGTGCGTA | 4.19 | 4.68 | 1.03 | 0.477 | 2.64 | 5.55 | 2.66 | 5.68 | 1.33 | 3.8
9 | TCTTGTAGATTAGCAGGTTAAGAAAGCTGGCCAA | 1.76 | 0.791 | -0.369 | -0.0447 | 0.0886 | 0.329 | 0.0335 | 0.552 | 0.796 | 0.197
10 | TCTTGTAGATCAGCAGGTTAAAAAAGCTGGCCAA | 1.58 | 0.467 | -0.542 | 0.0495 | 0.159 | 0.148 | -0.197 | 0.613 | -0.11 | 0.0554
11 | TCTCGGAGGACACGAAAGATCAGAGCTCGACATC | 1.5 | 0.155 | -0.549 | -1.75 | -1.47 | -0.243 | -0.552 | -0.0104 | -0.742 | 1.17
12 | CCTACTGGGGCATTCAGAGGTCATTGATCATATG | 4.5 | 5.15 | 0.018 | 0.266 | 2.6 | 5.08 | 2.1 | 4.67 | 0.372 | 3.45
13 | CCGACTGGGGCATAGGTTACCATACTCAGTACGA | 2.91 | 4.3 | -0.132 | -0.537 | 0.866 | 0.141 | -0.441 | 0.637 | -0.24 | 0.735
14 | TCGAGTTGGTCAAAGGTCACACACTCGAAATGCG | 1.75 | 5.88 | 1.98 | 1.49 | 8.37 | 6.29 | 1.41 | 7.61 | 4 | 4.9
15 | AGAACAAGGGCAATGAGTTGATAGCACGGGTGGC | 2.52 | 1.75 | 0.287 | -0.527 | 0.058 | 0.978 | 4.14 | 0.000148 | -0.325 | 2.2
16 | CCGACTGGGGCAGAAAAGTTACCATACCATCCGG | 1.36 | 0.746 | -1.85 | -1.61 | 0.0393 | -0.593 | -0.395 | -0.848 | 0.0243 | -0.0999
17 | CATACATGGTCAGCTAGGCCAGAGTAGGGACGGC | -0.304 | 0.125 | 0.136 | -0.418 | -0.795 | -0.724 | -0.583 | -0.808 | 0.055 | 0.8
18 | CCTCCTGGGCCAAAGGTCATTGATTCCAATGCTC | 1.03 | 4.67 | -0.712 | -0.452 | 3.43 | 5.26 | 1.79 | 5.99 | 0.948 | 4.3
19 | CGGACTGGGGCAGAAAGGTTACCATACCATCCGG | 3.24 | 4.12 | -0.341 | -0.159 | 1.44 | 1.41 | 0.0628 | 1.82 | 0.413 | 2.12
20 | CAATCTAGGTCAAGAGGTCAAAGTCCGCTTCCCG | 8.4 | 8.71 | 5.68 | 4.57 | 9.94 | 6.5 | 3.63 | 8.3 | 5.1 | 5.36
21 | CCTTATGGGTCACGAGGTTATAGCACGACGAGCG | 6.86 | 7.13 | 2.07 | 2.59 | 3.76 | 3.9 | 0.436 | 5.4 | 0.87 | 4.43
22 | AGAATGAGGTTGCCAAAGATCAGGGAAACGCTTG | -0.0771 | -0.145 | -0.469 | -0.747 | -0.291 | 0.0324 | -0.465 | 0.398 | -0.509 | 0.286

Row | Sequence | PBM binding z-score [1] | PBM binding z-score [2] | PBM binding z-score [3] | PBM binding z-score [4] | PBM binding z-score [5] | PBM binding z-score [6] | PBM binding z-score [7] | PBM binding z-score [8] | PBM binding z-score [9] | PBM binding z-score [10]
23 | ATCTCTAGGTAAAGTTCAGTGAAAGATCGATAGA | 2.6 | 2.6 | 1.37 | 0.916 | 1.68 | 2.11 | 1.93 | 1.86 | 1.27 | 2.86
24 | GCTAGTTGGTCCGTAAAAGGTCACACACCGGTCG | 0.234 | 1.86 | 0.724 | 0.195 | 2.89 | 4.94 | 1.12 | 5.63 | 1.86 | 3.99
25 | TCTAGCAGGCCAGAGGGTCACTAAAGAGGTACGG | 0.806 | 0.475 | -0.497 | -1.37 | 0.659 | 1.14 | -0.609 | 1.8 | -0.574 | 2.05
26 | CCTAGCATGCCAATCTGGGTCACTCAAGGCTTGA | 3.67 | 4.84 | 0.133 | -0.458 | 0.737 | 0.913 | -0.249 | 1.65 | -0.219 | 1.16
27 | TGTTAAAGTTCAAAGGTAACGTAAGTATCCACAC | 0.162 | 3.26 | 2.15 | 2.02 | 3.98 | 5.77 | 4.11 | 6.35 | 1.41 | 4.93
28 | CCTACTGGGCCATTCAGAGGTCCTTGATCATATG | 4.1 | 3.15 | -0.401 | 0.127 | -0.0171 | -0.621 | -0.408 | -0.409 | -0.479 | 0.0641
29 | TGAATGAGATTAAAGATCAGGGAACGTGGCGTCG | -0.695 | -0.415 | -1.12 | -0.126 | -0.076 | -0.42 | -0.498 | -0.467 | 0.0825 | -0.19
30 | CCTACTGGGCCAAGGTCGTTGATCAGTCAAAGCA | 3.4 | 3.41 | -1.53 | -1.31 | -0.148 | 0.637 | 0.241 | 0.405 | -0.549 | 1.09
31 | ATCTCGAGGTAACAAGTTCAGTGAAAGAGAGGAC | 0.257 | 1.41 | 0.523 | 1.06 | 0.56 | 1.74 | 1.63 | 1.3 | 0.416 | 1.73
32 | GCTAGTTGGTCAGTAATAGGTCACACACCGGTCG | 1.6 | 2.79 | -0.0555 | -0.765 | 1.88 | 2.1 | 0.429 | 2.93 | 0.809 | 2.57
33 | CCTAGTAGGCCAATCTGGGTCACTCAAGGCTTGA | 6.2 | 6.35 | 0.0197 | -0.994 | 0.502 | 1.07 | -0.356 | 1.39 | -0.858 | 1.78
34 | GCAGACAGGTGAAACGCGGGTAACTCAGGGTGGC | 1.2 | 0.724 | -0.459 | -1.01 | -0.647 | -0.0302 | -0.747 | 0.318 | -0.909 | 0.691
35 | GCGACTGGGGCAAAGCAGGTTACCTTAAGGTTGG | 4.98 | 3.47 | -0.487 | -1.22 | -0.599 | 0.288 | -0.563 | 0.523 | -0.791 | 0.877
36 | ATACCAAGGTGATCGTGAGGTCGTTGATACTAAC | 0.604 | 1.28 | 0.214 | 0.382 | 1.03 | 2.86 | 1.53 | 1.82 | 0.745 | 1.42
37 | GCTGCTAGGTCAACTGATGGTCAGCTACAGCTCG | 4.96 | 3.94 | -0.525 | -0.577 | 1.97 | 1.62 | -0.454 | 2.71 | -0.247 | 4.15
38 | ATACCAAGGTGATCGTGAGGTGGTTGATACTAAC | 0.119 | 0.996 | 0.272 | 0.15 | 0.0507 | 0.417 | 0.167 | 0.474 | 0.144 | 0.774
39 | TCTTGTAGATGAAGCAGGTTAAGAAAGCCTGAGT | 1.86 | 0.0295 | 0.394 | -0.11 | 0.107 | 0.195 | 0.164 | 0.228 | -0.232 | -0.0996
40 | GCGACTGGGGCAAAGCAGGTTACTATAAGGTTGG | 4.62 | 3.88 | 0.068 | -0.036 | 0.617 | 0.375 | -0.473 | 0.949 | -0.471 | 0.879
41 | TCTAGCAGTCCAGAGGGTCACTCAAGAGGTACGG | 0.669 | 0.15 | -0.632 | -0.476 | 0.412 | 1.67 | -0.406 | 2.48 | 0.0783 | 2.07
42 | GCGACTGGGGCATCAGCAGGTTACCATCACTTAA | 4.02 | 3.08 | -0.268 | -0.441 | 0.406 | -0.239 | -0.641 | 0.272 | -0.548 | 0.891
43 | GCATATAGTTAATACAAGGTGAAAGTCCGATTGT | 0.418 | 0.597 | 0.14 | 1.15 | 0.564 | 0.322 | 0.372 | 0.691 | 0.956 | 0.235
44 | CCTTACGGGTCACTGACAGGTTGTAGCATTTGGA | 3.45 | 3.69 | 0.239 | -0.219 | 2.3 | 3.28 | -0.0802 | 4.11 | 0.949 | 3.79
